ZTA DNA inh – ZTA (EBV) inhibition in EBNA-1 counter-screen; P03206; AID 2234; ZTA-DNA binding, fluorescence polarization; inhibition, % at 11 µM; 320,000 tested, 0.15% active; in the data active = inhibition above about 33%
PAFAH1B3 inh – blocks human PAF acetylhydrolase 1B catalytic subunit 3. 340,000 tested, 0.28% active. Q15102. recombinant PAFAH1B3, FP-rhodamine probe, fluorescence polarization. inhibition, % at 3.39 µM;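 active = inhibition above the screen-wide average of all tested compounds plus 3 SD, cut at about 25% in these data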
Target sequence (Q15102 whole entry, looked up): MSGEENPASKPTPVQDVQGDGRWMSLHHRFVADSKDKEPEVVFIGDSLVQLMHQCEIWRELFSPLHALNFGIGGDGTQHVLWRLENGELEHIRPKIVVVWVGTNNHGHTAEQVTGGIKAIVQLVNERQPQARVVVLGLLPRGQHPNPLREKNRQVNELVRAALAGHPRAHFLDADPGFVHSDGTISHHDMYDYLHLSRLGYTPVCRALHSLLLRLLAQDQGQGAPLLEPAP
rCAG binder – binds r(CAG) RNA repeats; r(CAG) RNA repeat, TO-PRO-1 dye displacement fluorescence; inhibition, % at 3 µM; 370,000 tested, 1.3% active;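 active = inhibition above the plate cutoff, the mean of all test compounds on that plate plus 3 SD, cut at about 35% in these data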;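 note: higher means more dye released from RNA so lower well fluorescence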
PAFAH2 inh – PAFAH2 (human) inhibition. Q99487. inhibition, % at 3.39 µM. 340,000 tested, 0.99% active. recombinant PAFAH2, FP-rhodamine activity probe, fluorescence polarization;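 active = inhibition above the mean over all tested compounds plus 3 SD, cut at about 30% in these data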;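 note: inhibitors block probe labeling of enzyme so polarization drops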
PAFAH1B2 FP inh – PAFAH1B2 (human) inhibition | P68402 | recombinant PAFAH1B2, FP-rhodamine activity probe, fluorescence polarization | inhibition, % at 3.39 µM | 340,000 tested, 1.2% active | AID 492953;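 active = inhibition above the mean of all tested compounds plus 3 SD, cut at about 24% in these data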
Target sequence (P68402 whole entry, looked up): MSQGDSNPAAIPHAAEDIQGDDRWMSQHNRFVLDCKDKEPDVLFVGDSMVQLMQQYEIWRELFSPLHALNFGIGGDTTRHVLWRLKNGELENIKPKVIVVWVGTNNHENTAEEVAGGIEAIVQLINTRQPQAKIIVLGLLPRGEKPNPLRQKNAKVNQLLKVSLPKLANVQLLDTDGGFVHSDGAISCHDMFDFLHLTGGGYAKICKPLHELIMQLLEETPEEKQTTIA
EBNA-1 inhibitor – blocks EBNA-1 binding to DNA; EBNA-1 DNA binding, fluorescence polarization; inhibition, % at 14.8 µM; 300,000 tested, 0.34% active; AID 1950; in the data active = inhibition above about 28%
Large screens that a line does not name were inactive. Most compounds without a hit are left out; they make up all but 2.9% or so of the library.

O=C(NNC(=O)C12CC3CC(CC(C3)C1)C2)c1ccccc1O	PAFAH2 inh 63.3, PAFAH1B2 FP inh 35.9 (no result: EBNA-1 inhibitor)
S=c1[nH]nc(-c2cc(-c3ccccc3)n[nH]2)n1/N=C/c1ccc(Cl)cc1	none
CC(c1ccco1)N(C(=O)c1ccccc1NS(=O)(=O)c1ccc(Cl)c([N+](=O)[O-])c1)c1ccccn1 (stereo unspecified)	rCAG binder 68.7
O=C1OC(c2ccccc2)=N/C1=C/c1cccc(OC(=O)c2cccs2)c1	PAFAH1B2 FP inh 66
O=C(C[C@H]1CC[C@@H](NS(=O)(=O)c2ccccc2)[C@@H](CO)O1)NCc1ccc(Cl)c(Cl)c1	none (no result: ZTA DNA inh, PAFAH1B3 inh, PAFAH2 inh, PAFAH1B2 FP inh, EBNA-1 inhibitor)
Cc1ccc(S(=O)(=O)NNC(=O)c2cc3cc4ccccc4nc3s2)cc1	rCAG binder 35.7
O=C(Nc1ccc2nc(-c3ccco3)c(-c3ccco3)nc2c1)NC1CC1	PAFAH1B3 inh 36.3, PAFAH2 inh 34.5 (no result: ZTA DNA inh, rCAG binder, EBNA-1 inhibitor)
COc1ccc(OCc2cccc(C(=O)O)c2)cc1	PAFAH1B2 FP inh 25
COC(=O)CNC(=O)C1Nc2ccccc2C2C=CCC12 (stereo unspecified)	none
CCO[C@H]1OC(C(=O)Nc2ccccc2)=C[C@@H](c2cn(C(C)=O)c3ccccc23)[C@@H]1CCCO	none
Cn1c(COc2ccc(Cl)cc2)nnc1SCc1ncc(-c2ccccc2)o1	PAFAH1B2 FP inh 36.0
CCOC(=O)COc1ccc(S(=O)(=O)N2CCN(c3ccccc3)CC2)cc1	none (no result: rCAG binder)
N/C(=N\OC(=O)Cc1ccccc1)c1ccc(Br)cc1	PAFAH1B2 FP inh 27
CCOC(=O)CSc1ccc(S(=O)(=O)N2CCC(C)CC2)cc1[N+](=O)[O-]	PAFAH1B2 FP inh 26
Cc1cc(Br)ccc1-n1[nH]c(C)c(C=Nc2cccc3nsnc23)c1=O	none
Cc1ccc2nc(NC(=O)CSCC(=O)OCC(=O)c3ccc(Br)cc3)sc2c1	EBNA-1 inhibitor 30
CCC(CC)NC(=O)COC(=O)c1ccc(OCc2ccc(C(C)=O)cc2OC)c(OC)c1	PAFAH2 inh 77
CCOC(=O)[C@]12CCCC=C1N(Cc1ccco1)C(=O)[C@H](CC(=O)NCC1CCCCC1)C2	none (no result: ZTA DNA inh, PAFAH1B3 inh, PAFAH2 inh, PAFAH1B2 FP inh, EBNA-1 inhibitor)
COc1ccc(C=NNc2ccc(S(=O)(=O)Nc3ccccc3C(=O)O)cc2[N+](=O)[O-])c(OC)c1	PAFAH1B3 inh 29, PAFAH2 inh 56, PAFAH1B2 FP inh 34 (no result: ZTA DNA inh, rCAG binder, EBNA-1 inhibitor)
CCOC(=O)N1CCN(C(=O)C2CC(=O)N(Cc3ccc(OC)cc3)C2)CC1 (stereo unspecified)	none
Cc1nc2ccccn2c1-c1ccnn1S(=O)(=O)c1ccc(F)cc1	PAFAH1B2 FP inh 31
Cc1ccc(/C(N)=N/OC(=O)Cc2ccccc2)cc1	none
CC(C)[C@H](NC(=O)[C@H](Cc1ccccc1)NC(=O)OC(C)(C)C)C(=O)N1CCC2CCN(S(=O)(=O)c3ccccc3)CC21 (stereo partly specified)	none (no result: ZTA DNA inh, PAFAH1B3 inh, PAFAH2 inh, PAFAH1B2 FP inh, EBNA-1 inhibitor)
CCOC(=O)C1=NOC(C(C)=O)(C(=O)NC2CCCC2)C1 (stereo unspecified)	none (no result: ZTA DNA inh, PAFAH1B3 inh, PAFAH2 inh, PAFAH1B2 FP inh, EBNA-1 inhibitor)
Nc1cc(C(=O)O)c(N)c2c1C(=O)c1ccccc1C2=O	ZTA DNA inh active, PAFAH1B3 inh 73, PAFAH2 inh 66, PAFAH1B2 FP inh 56, EBNA-1 inhibitor 146 (no result: rCAG binder)
O=C(N1CCOCC1)N1CCN(S(=O)(=O)c2ccc(Cl)cc2)CC1	PAFAH1B2 FP inh 25
O=C(O)c1cccc(COc2ccc3c(c2)CCC3)c1	PAFAH1B2 FP inh 48
COc1cc(/C=N/NC(=O)c2nc(-c3ccccc3)n(-c3ccccc3)n2)ccc1O	none
O=C(O/N=C1/CCCc2occc21)c1ccc(Cl)cc1Cl	PAFAH1B2 FP inh 34
Cc1ccc(S(=O)(=O)N2CCCCC2)cc1C(=O)NCCc1ccccc1	none
Cc1ccc2[nH]cc(CCNS(=O)(=O)c3ccc(F)cc3)c2c1	PAFAH1B2 FP inh 27 (no result: ZTA DNA inh, EBNA-1 inhibitor)
Cc1noc(C)c1NC(=O)Nc1ccc2c(c1)C(=O)N(C)[C@H]1CC[C@H](CC(=O)NCc3ccc(Cl)cc3)O[C@@H]1CO2	none (no result: ZTA DNA inh, PAFAH1B3 inh, PAFAH2 inh, PAFAH1B2 FP inh, EBNA-1 inhibitor)
Cc1ccc(C(=O)O/N=C(\N)Cc2cccs2)c(Cl)c1	PAFAH2 inh 34.6 (no result: rCAG binder)
Cc1ccc(C2=CCN(C)C(=O)N2c2ccc(Br)cc2)cc1	none (no result: ZTA DNA inh, PAFAH1B3 inh, PAFAH2 inh, PAFAH1B2 FP inh, EBNA-1 inhibitor)
O=C1NC(=Nc2ccc3ccccc3c2)S/C1=C/c1ccco1	rCAG binder 44
Cc1ccc(-n2c(Cc3cccs3)nnc2SCc2ccc([N+](=O)[O-])cc2)cc1	none (no result: ZTA DNA inh, PAFAH1B3 inh, PAFAH2 inh, PAFAH1B2 FP inh, EBNA-1 inhibitor)
COc1ccc(C(=O)Nc2ccc(-c3ccc(NC(=O)c4ccc(OC)cc4)c(OC)c3)cc2OC)cc1	none
O=C(Nc1ccc(S(=O)(=O)Nc2nccs2)cc1)c1ccc(S(=O)(=O)N2CCOCC2)cc1	none
N#Cc1c(-c2ccccc2Cl)noc1/C=C/Nc1ccc(C(=O)O)cc1	none
CC1(C(=O)NS(=O)(=O)c2cccc(C#N)c2)CCN1C(=O)Cc1ccc(Cl)cc1Cl (stereo unspecified)	none (no result: ZTA DNA inh, PAFAH1B3 inh, PAFAH2 inh, PAFAH1B2 FP inh, EBNA-1 inhibitor)

Screening results from PubChem.
